According to PubChem BioAssay (EPA / NIEHS):
Active and inactive are the calls of the source. How the source made its calls: active means hit-call score of the fitted dose curve at least 0.9, where 1 is the maximum; inactive means score below 0.9.

read-out: C-C motif chemokine 2 (Homo sapiens) (UniProt P13500); test: BSK_KF3CT_MCP1: BioMAP Diversity Plus: KF3CT Assay for Monocyte Chemoattractant Protein 1 (MCP1/CCL2) Biomarker Activity (AID 2283073); settings: primary human keratinocytes with fibroblasts; actives raise or lower the signal
In short: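 Keratinocytes and foreskin fibroblasts were co-cultured, dosed with chemical, and sampled 24 h later. MCP-1 was quantified by ELISA, and the endpoint was analyzed with bidirectional fitting using DMSO as negative control.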

Row | Structure (SMILES) | outcome | AC50
1 | Nc1nc(N)c2nc(CNc3ccc(C(=O)N[C@@H](CCC(=O)O)C(=O)O)cc3)cnc2n1 | inactive | 
2 | NS(=O)(=O)c1cc2c(cc1Cl)NCNS2(=O)=O | inactive | 
3 | O=C(N[C@@H](Cc1ccccc1)[C@@H](O)C(=O)N1C[C@@H](O)[C@@H](O)C1)c1cc2cc(Cl)ccc2[nH]1 | inactive | 
4 | COc1ccc(C)cc1N | inactive | 
5 | CCc1c(C(=O)NN2CCCCC2)nn(-c2ccc(Cl)cc2Cl)c1-c1ccc(Br)cc1 |  | 13 µM (active)
6 | COc1ccc2c(c1)c(CC(=O)O)c(C)n2C(=O)c1ccc(Cl)cc1 | inactive | 
7 | Cc1ccc(C)c(O)c1C | inactive | 
8 | COCCOCCOC | inactive | 
9 | CN1CCN(Cc2cc(-c3ccc4[nH]c(=O)oc4c3)co2)[C@@H](c2ccc(F)cc2)C1 | inactive | 
10 | Cc1nc(-c2ccc3c(c2)CCN(CCC2CCC(NC(=O)/C=C/c4ccc(F)cc4)CC2)CC3)no1 (configuration not stated) | inactive | 
11 | O=C(O)Cc1ccccc1Nc1c(Cl)cccc1Cl |  | 8.68 µM (active)
12 | FC(F)(F)C(F)(F)C(F)(F)C(F)(F)C(F)(F)C(F)(F)CCI | inactive | 
13 | COc1cc(-c2nc(NC(=O)c3cc4cc(C)cc(C)c4n3CC(=O)O)sc2CCC2CCCCC2)c(OC)cc1Cl |  | 1.38 µM (active)
14 | CC(=O)OC/C=C(\C)CCC=C(C)C | inactive | 
15 | CCOC(=O)C(C)(C)Oc1ccc(Cl)cc1 | inactive | 
16 | CN1CCCC1=O | inactive | 
17 | CCNc1cccc(C)c1 | inactive | 
18 | CCCCCCCCCCCCCCCCCC(=O)O | inactive | 
19 | Cc1oc(-c2ccccc2)nc1CCOc1cccc2c1ccn2CCC(=O)O | inactive | 
20 | CC1(C)NC(=O)NC1=O | inactive | 
21 | Cc1ccccc1Cl | inactive | 
22 | Cc1cc(NC(=O)C(=O)O)cc(C)c1Oc1ccc(O)c2c1CCC2 | inactive | 
23 | Cc1cccc(Nc2cc(Cl)nc(SCC(=O)O)n2)c1C | inactive | 
24 | CC(C)(C)c1cc(O)c(C(C)(C)C)cc1O | inactive | 
25 | Cc1nc(C)nc(N2C[C@@H](C)N(c3ccnc([C@@H](C)O)n3)[C@@H](C)C2)n1 | inactive | 
26 | CC(=O)Oc1ccccc1C(=O)O | inactive | 
27 | CCCCCCOCCO | inactive | 
28 | CCCCCCCCCCCCCCCC | inactive | 
29 | C[Si]1(C)O[Si](C)(C)O[Si](C)(C)O[Si](C)(C)O1 | inactive | 

read-out: Matrix Metallopeptidase 9 (MMP9), MMP9 (gene 4318); test: BSK_KF3CT_MMP9: BioMAP Diversity Plus: KF3CT Assay for Matrix Metallopeptidase 9 (MMP9) Biomarker Activity (AID 2283074); settings: primary human keratinocytes with fibroblasts; actives raise or lower the signal;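 on AC50: MMP9 protein level quantified by ELISA in the co-culture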
In short: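 Keratinocyte plus foreskin fibroblast human primary skin co-culture was dosed with chemical and MMP-9 was quantified by ELISA 24 h later. Bidirectional curve fitting used DMSO as negative control and activity baseline.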

Row | Structure (SMILES) | outcome | AC50
30 | Nc1nc(N)c2nc(CNc3ccc(C(=O)N[C@@H](CCC(=O)O)C(=O)O)cc3)cnc2n1 | inactive | 
31 | NS(=O)(=O)c1cc2c(cc1Cl)NCNS2(=O)=O | inactive | 
32 | O=C(N[C@@H](Cc1ccccc1)[C@@H](O)C(=O)N1C[C@@H](O)[C@@H](O)C1)c1cc2cc(Cl)ccc2[nH]1 | inactive | 
33 | COc1ccc(C)cc1N | inactive | 
34 | CCc1c(C(=O)NN2CCCCC2)nn(-c2ccc(Cl)cc2Cl)c1-c1ccc(Br)cc1 |  | 4.31 µM (active)
35 | COc1ccc2c(c1)c(CC(=O)O)c(C)n2C(=O)c1ccc(Cl)cc1 | inactive | 
36 | Cc1ccc(C)c(O)c1C | inactive | 
37 | COCCOCCOC | inactive | 
38 | CN1CCN(Cc2cc(-c3ccc4[nH]c(=O)oc4c3)co2)[C@@H](c2ccc(F)cc2)C1 |  | 17.6 µM (active)
39 | Cc1nc(-c2ccc3c(c2)CCN(CCC2CCC(NC(=O)/C=C/c4ccc(F)cc4)CC2)CC3)no1 (configuration not stated) | inactive | 
40 | O=C(O)Cc1ccccc1Nc1c(Cl)cccc1Cl | inactive | 
41 | FC(F)(F)C(F)(F)C(F)(F)C(F)(F)C(F)(F)C(F)(F)CCI | inactive | 
42 | COc1cc(-c2nc(NC(=O)c3cc4cc(C)cc(C)c4n3CC(=O)O)sc2CCC2CCCCC2)c(OC)cc1Cl |  | 1.68 µM (active)
43 | CC(=O)OC/C=C(\C)CCC=C(C)C | inactive | 
44 | CCOC(=O)C(C)(C)Oc1ccc(Cl)cc1 | inactive | 
45 | CN1CCCC1=O | inactive | 
46 | CCNc1cccc(C)c1 | inactive | 
47 | CCCCCCCCCCCCCCCCCC(=O)O | inactive | 
48 | Cc1oc(-c2ccccc2)nc1CCOc1cccc2c1ccn2CCC(=O)O | inactive | 
49 | CC1(C)NC(=O)NC1=O | inactive | 
50 | Cc1ccccc1Cl | inactive | 
51 | Cc1cc(NC(=O)C(=O)O)cc(C)c1Oc1ccc(O)c2c1CCC2 | inactive | 
52 | Cc1cccc(Nc2cc(Cl)nc(SCC(=O)O)n2)c1C | inactive | 
53 | CC(C)(C)c1cc(O)c(C(C)(C)C)cc1O | inactive | 
54 | Cc1nc(C)nc(N2C[C@@H](C)N(c3ccnc([C@@H](C)O)n3)[C@@H](C)C2)n1 | inactive | 
55 | CC(=O)Oc1ccccc1C(=O)O | inactive | 
56 | CCCCCCOCCO | inactive | 
57 | CCCCCCCCCCCCCCCC | inactive | 
58 | C[Si]1(C)O[Si](C)(C)O[Si](C)(C)O[Si](C)(C)O1 | inactive | 

read-out: urokinase plasminogen activator (uPA), PLAU (gene 5328); test: BSK_KF3CT_uPA: BioMAP Diversity Plus: KF3CT Assay for urokinase plasminogen activator (uPA) Biomarker Activity (AID 2283075); settings: primary human keratinocytes with fibroblasts; actives raise or lower the signal
In short: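 Human keratinocyte plus foreskin fibroblast primary co-culture exposed to chemical for 24 h. uPA levels were quantified by ELISA, and activity was fitted bidirectionally against a DMSO negative-control baseline.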

Row | Structure (SMILES) | outcome | AC50
59 | Nc1nc(N)c2nc(CNc3ccc(C(=O)N[C@@H](CCC(=O)O)C(=O)O)cc3)cnc2n1 | inactive | 
60 | NS(=O)(=O)c1cc2c(cc1Cl)NCNS2(=O)=O | inactive | 
61 | O=C(N[C@@H](Cc1ccccc1)[C@@H](O)C(=O)N1C[C@@H](O)[C@@H](O)C1)c1cc2cc(Cl)ccc2[nH]1 | inactive | 
62 | COc1ccc(C)cc1N | inactive | 
63 | CCc1c(C(=O)NN2CCCCC2)nn(-c2ccc(Cl)cc2Cl)c1-c1ccc(Br)cc1 |  | 7.27 µM (active)
64 | COc1ccc2c(c1)c(CC(=O)O)c(C)n2C(=O)c1ccc(Cl)cc1 | inactive | 
65 | Cc1ccc(C)c(O)c1C | inactive | 
66 | COCCOCCOC | inactive | 
67 | CN1CCN(Cc2cc(-c3ccc4[nH]c(=O)oc4c3)co2)[C@@H](c2ccc(F)cc2)C1 | inactive | 
68 | Cc1nc(-c2ccc3c(c2)CCN(CCC2CCC(NC(=O)/C=C/c4ccc(F)cc4)CC2)CC3)no1 (configuration not stated) | inactive | 
69 | O=C(O)Cc1ccccc1Nc1c(Cl)cccc1Cl | inactive | 
70 | FC(F)(F)C(F)(F)C(F)(F)C(F)(F)C(F)(F)C(F)(F)CCI | inactive | 
71 | COc1cc(-c2nc(NC(=O)c3cc4cc(C)cc(C)c4n3CC(=O)O)sc2CCC2CCCCC2)c(OC)cc1Cl |  | 1.89 µM (active)
72 | CC(=O)OC/C=C(\C)CCC=C(C)C | inactive | 
73 | CCOC(=O)C(C)(C)Oc1ccc(Cl)cc1 | inactive | 
74 | CN1CCCC1=O | inactive | 
75 | CCNc1cccc(C)c1 | inactive | 
76 | CCCCCCCCCCCCCCCCCC(=O)O | inactive | 
77 | Cc1oc(-c2ccccc2)nc1CCOc1cccc2c1ccn2CCC(=O)O | inactive | 
78 | CC1(C)NC(=O)NC1=O | inactive | 
79 | Cc1ccccc1Cl | inactive | 
80 | Cc1cc(NC(=O)C(=O)O)cc(C)c1Oc1ccc(O)c2c1CCC2 | inactive | 
81 | Cc1cccc(Nc2cc(Cl)nc(SCC(=O)O)n2)c1C | inactive | 
82 | CC(C)(C)c1cc(O)c(C(C)(C)C)cc1O | inactive | 
83 | Cc1nc(C)nc(N2C[C@@H](C)N(c3ccnc([C@@H](C)O)n3)[C@@H](C)C2)n1 | inactive | 
84 | CC(=O)Oc1ccccc1C(=O)O | inactive | 
85 | CCCCCCOCCO | inactive | 
86 | CCCCCCCCCCCCCCCC | inactive | 
87 | C[Si]1(C)O[Si](C)(C)O[Si](C)(C)O[Si](C)(C)O1 | inactive | 
